Data taken from PubChem BioAssay (EPA / NIEHS).
Where “and” joins values, the source holds several entries; their conditions need not be identical. Equal entries are not always repeated. Records with an inconclusive call do not appear. The source holds several records for some structures; these can differ, active in one and inactive in another. Calls of active or inactive are those of the source. The calls were made as follows: active = hit-call score of the fitted dose curve at least 0.9, where 1 is the maximum; inconclusive = response in the unintended direction; inactive = score below 0.9.

How the values were obtained:
[1] = target: Cellular tumor antigen p53 (Homo sapiens) (UniProt P04637); experiment: TOX21_p53_BLA_p2_ratio: Tox21 HCT-116 p53 Agonism Beta-lactamase Assay, Ratio, Phase 2 (AID 2283592)
Procedure, shortened: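 Ratio endpoint: beta-lactamase cleavage of CCF4-AM, blue (460 nm) over green (530 nm). HCT116 reporter line; 16 h treatment, 37C; substrate 2 h RT.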

[2] = TOX21_p53_BLA_p3_viability: Viability Assessment in the Tox21 HCT-116 p53 Agonism Beta-lactamase Assay, Phase 3 (AID 2283593);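 also: cells exposed to compound for 16 h before reading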
Procedure, shortened: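 Cellular ATP was quantified by CellTiter-Glo luminescence, read after 30 min at room temperature. Beforehand, HCT116 cells (4000/well) received compound 5 h post-seeding, 217-fold diluted from DMSO, then incubated 16 h at 37C.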

[3] = target: Cellular tumor antigen p53 (Homo sapiens) (UniProt P04637); experiment: TOX21_p53_BLA_p3_ratio: Tox21 HCT-116 p53 Agonism Beta-lactamase Assay, Ratio, Phase 3 (AID 2283596)
Procedure, shortened: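 Cells were seeded at 4000/well, rested 5 h at 37C, then dosed with DMSO compound solutions (217-fold dilution) for 16 h. CCF4-AM substrate was loaded for 2 h at room temperature, and the 460/530 nm emission ratio was fitted for gain of signal versus DMSO.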

[4] = TOX21_p53_BLA_p4_viability: Viability Assessment in the Tox21 HCT-116 p53 Agonism Beta-lactamase Assay, Phase 4 (AID 2283597);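 also: hits lower the luminescence signal meaning cytotoxicity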
Procedure, shortened: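 Cytotoxicity was inferred from loss of CellTiter-Glo luminescence. HCT116 cells had been dosed with compounds after 5 h plating, incubated 16 h at 37C and 5% CO2, and exposed to the CCF4-AM substrate for 2 h.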

[5] = target: Cellular tumor antigen p53 (Homo sapiens) (UniProt P04637); experiment: TOX21_p53_BLA_p5_ratio: Tox21 HCT-116 p53 Agonism Beta-lactamase Assay, Ratio, Phase 5 (AID 2283599)
Procedure, shortened: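 Beta-lactamase reporter ratio (blue 460 nm over green 530 nm, 405 nm excitation) after 2 h CCF4-AM loading, in HCT-116 cells exposed 16 h at 37 C to compounds pinned at 217-fold dilution. Increases relative to DMSO baseline scored.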

[6] = TOX21_p53_BLA_p5_viability: Viability Assessment in the Tox21 HCT-116 p53 Agonism Beta-lactamase Assay, Phase 5 (AID 2283600)
Procedure, shortened: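 Luciferase-coupled ATP quantitation of cells treated for 16 h (37C, 5% CO2) with test chemicals delivered in DMSO via a 217-fold dilution; 4000 cells/well; reagent incubated 30 min at room temperature before luminescence reading.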

[7] = target: Cellular tumor antigen p53 (Homo sapiens) (UniProt P04637); experiment: TOX21_p53_BLA_p4_ratio: Tox21 HCT-116 p53 Agonism Beta-lactamase Assay, Ratio, Phase 4 (AID 2283601)
Procedure, shortened: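 Signal is the blue/green (460nm/530nm) ratio of cleaved versus uncleaved CCF4-AM substrate, read after 2 h substrate loading. Cells were HCT116 carrying the p53-responsive beta-lactamase reporter, dosed 16 h at 37C, 5% CO2; CellTiter-Glo measured in parallel.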

[8] = Tanguay_ZF_120hpf_MORT_legacy: (Legacy) Oregon State University Tanguay Lab 120 Hour Post-fertilization zebrafish Assay for Mortality (AID 2283633);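 as to AC50: fitted as increase in binary mortality versus DMSO negative control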
Procedure, shortened: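 Dechorionated Tropical 5D wild-type zebrafish embryos, one per well from 6 hpf, were statically exposed at 28C in the dark until 120 hpf (0.64% DMSO final). Mortality was scored as present/absent by brightfield microscopy, fitted positively versus DMSO.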

[9] = Tanguay_ZF_120hpf_YSE_legacy: (Legacy) Oregon State University Tanguay Lab 120 Hour Post-fertilization zebrafish Assay for Yolk Sac Edema (AID 2283634);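 as to AC50: actives raise the incidence of yolk sac edema above the DMSO baseline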
Procedure, shortened: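 Tropical 5D wild-type embryos, dechorionated with pronase at 4 hpf, were exposed singly from 6 hpf to 120 hpf under static, sealed, dark conditions at 28C with 0.64% DMSO final. Yolk sac edema was scored present/absent by brightfield microscopy.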

[10] = Tanguay_ZF_120hpf_AXIS_legacy: (Legacy) Oregon State University Tanguay Lab 120 Hour Post-fertilization zebrafish Assay for Body Axis Malformation (AID 2283635);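 as to AC50: potency for an increased fraction of larvae scored with body axis malformation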
Procedure, shortened: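 Tropical 5D wild-type zebrafish embryos, dechorionated with pronase at 4 hpf, were placed singly in wells at 6 hpf and exposed statically to test chemical (0.64% DMSO final) at 28C until 120 hpf, then scored by brightfield for body axis defects.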

[11] = Tanguay_ZF_120hpf_SNOU_legacy: (Legacy) Oregon State University Tanguay Lab 120 Hour Post-fertilization zebrafish Assay for Snout Malformation (AID 2283637)
Procedure, shortened: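 Binary snout-malformation call at 120 hpf in wild-type 5D embryos, chorion removed by pronase, under static exposure from 6 hpf at 28C (0.64% DMSO). Embryos dying by 24 or 120 hpf excluded.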

[12] = Tanguay_ZF_120hpf_JAW_legacy: (Legacy) Oregon State University Tanguay Lab 120 Hour Post-fertilization zebrafish Assay for Jaw Malformation (AID 2283638);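 as to AC50: active means more embryos with jaw malformation than DMSO controls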
Procedure, shortened: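 Tropical 5D wild-type embryos, dechorionated with pronase at 4 hpf, were placed singly per well at 6 hpf and statically exposed at 28C until 120 hpf (0.64% DMSO final). Jaw malformation scored as present/absent by brightfield microscopy at 120 hpf, analyzed relative to DMSO.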

[13] = Tanguay_ZF_120hpf_OTIC_legacy: (Legacy) Oregon State University Tanguay Lab 120 Hour Post-fertilization zebrafish Assay for Otic Vesicle Malformation (AID 2283639)
Procedure, shortened: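 Statically exposed wild-type 5D zebrafish embryos, kept sealed and dark at 28C through 120 hours post fertilization, were examined by brightfield microscopy for otic vesicle defects. Responses were recorded as present or absent and analysed relative to DMSO.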

[14] = Tanguay_ZF_120hpf_PE_legacy: (Legacy) Oregon State University Tanguay Lab 120 Hour Post-fertilization zebrafish Assay for Pericardial Edema (AID 2283640);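 as to AC50: potency for increased incidence of pericardial edema versus DMSO baseline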
Procedure, shortened: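 Tropical 5D wild-type zebrafish embryos were exposed statically to 120 hpf at 28C, sealed and foil-covered, in 0.64% DMSO final. Pericardial edema was scored present/absent by brightfield microscopy; dead embryos were not scored.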

[15] = Tanguay_ZF_120hpf_BRAI_legacy: (Legacy) Oregon State University Tanguay Lab 120 Hour Post-fertilization zebrafish Assay for Brain Malformation (AID 2283641)
Procedure, shortened: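 Tropical 5D wild-type zebrafish embryos were exposed statically in sealed, foil-covered plates at 28C until 120 hpf, with 0.64% (vol/vol) final DMSO. Brain malformation was scored present/absent by brightfield microscopy, relative to DMSO baseline.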

[16] = Tanguay_ZF_120hpf_SOMI_legacy: (Legacy) Oregon State University Tanguay Lab 120 Hour Post-fertilization zebrafish Assay for Somite Malformation (AID 2283647)
Procedure, shortened: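 Tropical 5D wild-type zebrafish embryos, dechorionated with pronase at 4 hpf, were placed singly at 6 hpf and statically exposed until 120 hpf at 28C in 0.64% DMSO. Somite malformation was scored present/absent by brightfield microscopy versus DMSO.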

[17] = Tanguay_ZF_120hpf_PFIN_legacy: (Legacy) Oregon State University Tanguay Lab 120 Hour Post-fertilization zebrafish Assay for Pectoral Fin Malformation (AID 2283648);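 also: each larva judged yes or no for fin defect by brightfield with dead larvae skipped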
Procedure, shortened: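 Pectoral fin malformation was recorded as a binary endpoint at 120 hpf in wild-type Tropical 5D larvae, which had been dechorionated and exposed statically from 6 hpf at 28C in 0.64% DMSO. Dead embryos were excluded.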

[18] = Tanguay_ZF_120hpf_CFIN_legacy: (Legacy) Oregon State University Tanguay Lab 120 Hour Post-fertilization zebrafish Assay for Caudal Fin Malformation (AID 2283649)
Procedure, shortened: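 Tropical 5D wild-type embryos, dechorionated with pronase at 4 hpf, were placed singly in wells at 6 hpf and statically exposed to compound at 28C until 120 hpf (0.64% DMSO). Caudal fin malformation was scored present/absent by brightfield microscopy.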

[19] = Tanguay_ZF_120hpf_EYE_legacy: (Legacy) Oregon State University Tanguay Lab 120 Hour Post-fertilization zebrafish Assay for Eye Malformation (AID 2283636);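 also: binary presence or absence of eye malformation scored by brightfield in 120 hpf larvae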
Procedure, shortened: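 Binary brightfield scoring of eye defects at 120 hpf after static exposure from 6 hpf of single pronase-dechorionated wild-type embryos (28C, 0.64% DMSO). Non-mortality endpoints omitted where embryos died; fit vs DMSO.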

[20] = Tanguay_ZF_120hpf_PIG_legacy: (Legacy) Oregon State University Tanguay Lab 120 Hour Post-fertilization zebrafish Assay for Pigmentation Malformation (AID 2283650)
Procedure, shortened: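 Pigment malformation recorded as a binary call at 120 hpf in zebrafish (Tropical 5D) exposed singly from 6 hpf after pronase dechorionation. Static, sealed, 28C exposure, 0.64% DMSO; mortality excludes scoring; positive-direction fit against DMSO.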

Measured: AC50

Sequence of Cellular tumor antigen p53 (Homo sapiens) (P04637 whole entry, looked up): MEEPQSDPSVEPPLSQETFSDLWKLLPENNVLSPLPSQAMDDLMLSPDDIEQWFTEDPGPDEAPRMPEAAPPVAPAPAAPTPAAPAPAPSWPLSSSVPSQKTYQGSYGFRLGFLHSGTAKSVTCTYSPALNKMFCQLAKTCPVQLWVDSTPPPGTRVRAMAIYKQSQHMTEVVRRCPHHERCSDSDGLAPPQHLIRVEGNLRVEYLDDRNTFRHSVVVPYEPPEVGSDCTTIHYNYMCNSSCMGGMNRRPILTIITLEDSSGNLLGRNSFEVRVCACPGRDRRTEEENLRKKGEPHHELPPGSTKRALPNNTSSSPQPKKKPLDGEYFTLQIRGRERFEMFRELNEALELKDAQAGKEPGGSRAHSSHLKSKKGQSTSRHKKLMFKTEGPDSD

NCCOCCOCCN
not listed: [19] | [20]
inactive: all other assays above

COC(=O)CCC(=O)OC
not listed: [16] | [20]
inactive: all other assays above

CCc1cc(C2=C(C(=O)O)N(c3ccccc3C(F)(F)F)S(=O)(=O)c3ccccc32)cc2c1OCO2
active: [4] 68 µM | [7] 75.1 µM
not listed: [13] | [16] | [20]
inactive: all other assays above

CCCCCCCCCCCCCCOS(=O)(=O)O
inactive: [1] | [2] | [3]
active: [4] 73.1 µM | [5] 80.7 µM | [6] 68.3 µM | [7] 78.4 µM | [8] 27.8 µM | [9] 10.8 µM | [10] 31.5 µM | [19] 26.1 µM | [11] 24.7 µM | [12] 42.3 µM | [13] 9.8 µM | [14] 27.7 µM | [15] 10.4 µM | [17] 16.8 µM | [18] 46.9 µM | [20] 9.35 µM

Oc1ccc(O)cc1
active: [1] 20.2 µM | [2] 42.5 µM and 61.1 µM and 38.2 µM | [3] 21.4 µM | [4] 47.1 µM and 70.6 µM and 36.2 µM | [6] 17 µM and 35.8 µM and 37.7 µM | [8] 1.77 µM
inactive: [1] | [3] | [5] | [7] | [9] | [10] | [19] | [11] | [12] | [13] | [14] | [15] | [16] | [17]

Cc1c(C)c2c(c(C)c1O)CCC(C)(COc1ccc(CC3SC(=O)NC3=O)cc1)O2 (stereo not drawn)
inactive: [6] | [8] | [9] | [10] | [19] | [11] | [12] | [13] | [14] | [15] | [17] | [18] | [20]
active: [1] 15.4 µM and 28.5 µM | [2] 73.8 µM | [3] 28.1 µM and 26 µM | [4] 66.4 µM and 34.8 µM | [5] 56.1 µM and 34.1 µM | [6] 87 µM | [7] 76 µM and 35.5 µM

Cc1occc(=O)c1O
inactive: [8] | [9] | [10] | [19] | [11] | [12] | [13] | [14] | [15] | [17] | [18]

C#CC(O)C(CC)CCCC (stereo not drawn)
inactive: [8] | [9] | [10] | [19] | [11] | [12] | [13] | [14] | [15] | [17] | [18]

CC(=O)O
inactive: [8] | [9] | [10] | [19] | [12] | [13] | [14] | [15]

CC(=O)CC(c1ccccc1)c1c(O)c2ccccc2oc1=O (stereo not drawn)
inactive: [8] | [9] | [10] | [12] | [17] | [18]

CC(COCC(C)OC(=O)c1ccccc1)OC(=O)c1ccccc1 (stereo not drawn)
inactive: [8] | [9] | [10] | [19] | [11] | [12] | [13] | [15] | [16] | [18] | [20]

NC=O
inactive: [8] | [9] | [10] | [19] | [11] | [12] | [13] | [14] | [15] | [17] | [18]

C/C=C/c1ccc(OC)cc1
inactive: [8] | [9] | [19] | [11] | [12] | [13] | [14] | [15] | [17] | [18]

Cc1ccc(-c2cc(C(F)(F)F)nn2-c2ccc(S(N)(=O)=O)cc2)cc1
inactive: [8] | [9] | [10] | [19] | [11] | [12] | [14] | [15] | [17] | [18]

CC(C)c1cccc(C(C)C)c1
inactive: [8] | [10] | [19] | [12] | [13] | [14] | [15] | [18] | [20]

CCCC(=O)O
inactive: [8] | [9] | [10] | [19] | [11] | [14] | [15] | [17] | [18]
